Measured values: PubChem BioAssay AID463173 (ICCB-Longwood Screening Facility, Harvard Medical School, 2010)
Screen size: about 52,000 compounds; about 4,300 (8.3%) were called active. Only a selection was taken, and actives are over-represented in it overall. A number with no mark means an inactive call. Rule as the data show it: active = survival mostly below about 52% (no sharp cut-off); inactive = mostly above about 56%.

These compounds were tested on DeltatarO mutant (assay: growth inhibition of S. aureus wild type versus tarO mutant, primary screen, teichoic acid synthesis inhibitors, RN4220, OD600 (AID 463173)). Settings: OD600, 18 h, stronger effect = lower value, screened at 18.75 µg/mL (by protocol).

`O=C(Nc1cccnc1N1CCOCC1)c1cc2ccccc2oc1=O` was tested. Which survival did it give?
The survival was 79%.

With `CCc1ccccc1NC(=O)Cn1nc(-c2cc(C)ccc2C)c2c(c1=O)CCCC2` as the compound, how does the survival read?
Its survival is 41% (active).

Which survival does the source give for `CCCCOC(=O)c1ccc(Nc2ncnc3[nH]ncc23)cc1` here?
The survival was 55%.

How did the survival turn out when `COC(=O)c1c(NC(=O)COc2ccc(C)cc2Br)sc2c1CCCC2` was run?
The survival was 61%.

With `Cc1cn2c(=O)cc(COC(=O)c3cccc(NC(=O)C(C)Oc4ccccc4)c3)nc2s1` (stereo not given) as the compound, how does the survival read?
Its survival is 95%.

`CCCn1c2ccccc2c2cnn(CC(=O)N3CCN(c4ccccc4F)CC3)c(=O)c21` was tested. Which survival did it give?
Its survival is -4% (active).

For `CCCCNc1nc(Oc2ccc(=O)n(C)n2)nc(N2CCOCC2)n1`, which survival is on record?
Its survival is 81%.

Which survival does the source give for `CCOC(=O)c1ccc2nc(C)cc(Nc3cccc(C(=O)O)c3)c2c1` here?
Its survival is 173%.

How did the survival turn out when `Cc1ccc(NC(=O)C(=O)NCc2ccco2)cc1` was run?
The survival was 58%.

With `CC(C)c1cc(-c2nc(-c3ccc(Br)cc3)no2)n[nH]1` as the compound, how does the survival read?
Its survival is 95%.

Which survival does the source give for `COc1ccc(CSC(=N)N)cc1Cl` here?
Its survival is 97%.

`Nc1nonc1C(=O)NCCNCc1cccc(Cl)c1Cl` was tested. Which survival did it give?
Its survival is 65%.

With `CCOC(=O)c1cccc(NC(=O)CCC(=O)N2CC(C)Oc3ccc(C)cc32)c1` (stereo not given) as the compound, how does the survival read?
The survival was 51%.

With `COc1ccccc1N1CCN(C(=O)CCS(=O)(=O)c2cc(Br)cc3c2N(C(C)=O)CC3)CC1` as the compound, how does the survival read?
The survival was 53%.

`CCn1c2ccccc2c2cc(CN3CCN(Cc4ccc(OC)c(OC)c4)CC3)ccc21` was tested. Which survival did it give?
Its survival is 17% (active).

`COc1ccc(/C=C/C(=O)Nc2ccc(Cl)c(Cl)c2)cc1OC` was tested. Which survival did it give?
The survival was 18% (active).

With `CCCn1c2ccccc2c2cnn(CC(=O)NCCCN(Cc3ccccc3)C(C)C)c(=O)c21` as the compound, how does the survival read?
Its survival is 88%.

How did the survival turn out when `Cc1ccc(-c2noc(CSc3nnc(C)n3-c3ccc(F)cc3)n2)cc1` was run?
The survival was 61%.

Which survival does the source give for `Cc1ccc(CNC(=O)CN(c2cc(C)cc(C)c2)S(=O)(=O)c2c(C)[nH]c(=O)[nH]c2=O)cc1` here?
Its survival is 91%.

Which survival does the source give for `Cc1cccc(NC(=O)Cc2csc(COc3cccc(C)c3)n2)c1` here?
The survival was 74%.

`CCOC(=O)c1c(NC(=O)c2cc(OC)c(OC)c(OC)c2)sc2c1CCCC2` was tested. Which survival did it give?
Its survival is 81%.

`COc1ccccc1CN1CCN(C(CC(C)C)c2nnnn2Cc2ccc(F)cc2)CC1` (stereo not given) was tested. Which survival did it give?
The survival was 85%.

For `COc1ccc(OC)c(/C=C/C(=O)Nc2ccc(C(=O)OCCC(C)C)cc2)c1`, which survival is on record?
The survival was 33% (active).

How did the survival turn out when `CC1=C(C#N)C(c2cccc(Oc3ccccc3)c2)C2=C(CCCC2=O)N1` (stereo not given) was run?
The survival was 54%.

With `O=C(CSC1=NC2CCCCC2N1)N1CCOCC1` (stereo not given) as the compound, how does the survival read?
Its survival is 83%.
